Key:
Test in all cases: DAPPL (digital affinity profiling via proximity ligation, sequencing); 10 mM Tris-HCl pH 7.5, 50 mM NaCl, 1 mM DTT, 4% glycerol, room temperature, 30 min; GST-TFs on glutathione beads, 16-mer random dsDNA library, 0.1% formaldehyde crosslink after washing; high values mean tight binding
[1] = target: T1, FEV (Homo sapiens, UniProt Q99581 1-238); conditions: protein: recombinant; tags: N-terminal GST; dsDNA, one strand shown
T1 sequence: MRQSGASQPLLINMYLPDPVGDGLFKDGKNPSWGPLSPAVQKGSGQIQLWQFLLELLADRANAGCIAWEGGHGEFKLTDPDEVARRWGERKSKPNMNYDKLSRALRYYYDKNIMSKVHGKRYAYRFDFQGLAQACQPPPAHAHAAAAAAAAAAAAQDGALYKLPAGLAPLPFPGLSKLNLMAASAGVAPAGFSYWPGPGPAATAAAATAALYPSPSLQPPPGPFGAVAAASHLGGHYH
In short: (§1)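 Human transcription factors were made in yeast as GST fusions, captured on glutathione beads and barcoded with DNA. With a tag-only sample included, the pool was incubated with 200 nmole of a random double-stranded 16-mer DNA library in Tris/NaCl/DTT/glycerol buffer at room temperature for 30 min, then crosslinked with 0.1% formaldehyde after washing, ligated by proximity, amplified and sequenced. For binding signal, each hexamer's read frequency for a factor is divided by its frequency for the tag-only sample.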

[2] = target: ETV5 (Homo sapiens, UniProt P41161 1-510); conditions: protein: recombinant; tags: N-terminal GST; dsDNA, one strand shown
In short: as §1

[3] = target: HSF1 (Homo sapiens, UniProt Q00613 1-529); conditions: protein: recombinant; tags: N-terminal GST; chain copies: 3; dsDNA, one strand shown
In short: as §1

[4] = target: T2, SPIC (Homo sapiens, UniProt Q8N5J4 1-248); conditions: protein: recombinant; tags: N-terminal GST; dsDNA, one strand shown
T2 sequence: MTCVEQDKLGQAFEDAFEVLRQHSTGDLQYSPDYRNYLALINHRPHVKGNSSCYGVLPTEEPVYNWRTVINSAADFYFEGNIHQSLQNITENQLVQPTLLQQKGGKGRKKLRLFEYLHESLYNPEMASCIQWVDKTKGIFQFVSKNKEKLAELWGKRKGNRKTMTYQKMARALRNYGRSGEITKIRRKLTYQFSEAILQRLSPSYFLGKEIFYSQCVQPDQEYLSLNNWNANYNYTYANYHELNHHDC
In short: as §1

[5] = target: ELF4 (Homo sapiens, UniProt Q99607 1-663); conditions: protein: recombinant; tags: N-terminal GST; dsDNA, one strand shown
In short: as §1

[6] = target: T3, ELK4 (Homo sapiens, UniProt P28324-2 1-405); conditions: protein: recombinant; tags: N-terminal GST; dsDNA, one strand shown
T3 sequence: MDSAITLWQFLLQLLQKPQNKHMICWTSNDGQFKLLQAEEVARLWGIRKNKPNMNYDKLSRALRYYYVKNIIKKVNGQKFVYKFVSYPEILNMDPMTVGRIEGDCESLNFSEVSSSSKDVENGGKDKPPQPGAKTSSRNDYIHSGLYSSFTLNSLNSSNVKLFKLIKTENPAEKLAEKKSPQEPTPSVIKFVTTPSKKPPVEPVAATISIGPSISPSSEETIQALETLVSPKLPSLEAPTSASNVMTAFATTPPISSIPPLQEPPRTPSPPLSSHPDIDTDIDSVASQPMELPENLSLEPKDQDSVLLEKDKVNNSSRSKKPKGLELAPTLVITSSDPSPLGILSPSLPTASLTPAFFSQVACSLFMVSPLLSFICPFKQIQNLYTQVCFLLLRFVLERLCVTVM
In short: as §1

[7] = target: T4, ETV2 (Homo sapiens, UniProt O00321 1-342); conditions: protein: recombinant; tags: N-terminal GST; dsDNA, one strand shown
T4 sequence: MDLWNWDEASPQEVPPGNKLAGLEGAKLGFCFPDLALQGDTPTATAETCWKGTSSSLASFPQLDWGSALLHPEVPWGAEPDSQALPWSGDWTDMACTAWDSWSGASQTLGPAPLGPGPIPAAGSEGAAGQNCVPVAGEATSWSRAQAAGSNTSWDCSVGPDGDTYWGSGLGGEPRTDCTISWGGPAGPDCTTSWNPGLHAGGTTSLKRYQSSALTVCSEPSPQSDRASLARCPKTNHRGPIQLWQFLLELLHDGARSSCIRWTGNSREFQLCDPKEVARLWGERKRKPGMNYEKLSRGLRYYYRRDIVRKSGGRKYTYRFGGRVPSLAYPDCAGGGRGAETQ
In short: as §1

[8] = target: T5, ELF3 (Homo sapiens, UniProt P78545 1-371); conditions: protein: recombinant; tags: N-terminal GST; dsDNA, one strand shown
T5 sequence: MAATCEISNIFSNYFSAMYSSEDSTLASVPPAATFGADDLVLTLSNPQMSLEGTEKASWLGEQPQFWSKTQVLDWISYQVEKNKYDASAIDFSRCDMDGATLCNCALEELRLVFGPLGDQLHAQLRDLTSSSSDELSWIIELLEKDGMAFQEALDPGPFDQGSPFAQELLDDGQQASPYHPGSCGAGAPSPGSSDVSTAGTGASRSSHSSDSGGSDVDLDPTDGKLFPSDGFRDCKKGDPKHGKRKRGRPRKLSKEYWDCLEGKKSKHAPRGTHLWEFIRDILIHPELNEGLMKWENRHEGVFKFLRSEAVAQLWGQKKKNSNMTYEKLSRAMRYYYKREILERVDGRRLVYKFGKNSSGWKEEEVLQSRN
In short: as §1

[9] = target: CRX (Homo sapiens, UniProt O43186 1-299); conditions: protein: recombinant; tags: N-terminal GST; dsDNA, one strand shown
In short: as §1

[10] = target: ETV1 (Homo sapiens, UniProt P50549 1-477); conditions: protein: recombinant; tags: N-terminal GST; dsDNA, one strand shown
In short: as §1

[11] = target: T6, ERF (Homo sapiens, UniProt P50548 1-548); conditions: protein: recombinant; tags: N-terminal GST; dsDNA, one strand shown
T6 sequence: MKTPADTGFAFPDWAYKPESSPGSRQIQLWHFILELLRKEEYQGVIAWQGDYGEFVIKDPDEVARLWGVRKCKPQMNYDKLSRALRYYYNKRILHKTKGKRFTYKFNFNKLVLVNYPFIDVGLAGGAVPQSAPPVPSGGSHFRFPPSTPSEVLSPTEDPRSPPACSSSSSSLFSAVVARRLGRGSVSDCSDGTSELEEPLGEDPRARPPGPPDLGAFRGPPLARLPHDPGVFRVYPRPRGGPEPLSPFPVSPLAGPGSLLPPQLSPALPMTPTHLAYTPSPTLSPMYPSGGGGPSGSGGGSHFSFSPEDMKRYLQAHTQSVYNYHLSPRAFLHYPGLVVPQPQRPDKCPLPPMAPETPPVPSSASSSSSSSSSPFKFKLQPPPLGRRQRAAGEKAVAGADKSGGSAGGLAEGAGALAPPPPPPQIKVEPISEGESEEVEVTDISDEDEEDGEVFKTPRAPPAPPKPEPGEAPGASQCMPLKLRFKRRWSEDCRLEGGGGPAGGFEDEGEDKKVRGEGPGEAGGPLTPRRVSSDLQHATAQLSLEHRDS
In short: as §1

[12] = target: T7, ETV3L (Homo sapiens, UniProt Q6ZN32 1-361); conditions: protein: recombinant; tags: N-terminal GST; dsDNA, one strand shown
T7 sequence: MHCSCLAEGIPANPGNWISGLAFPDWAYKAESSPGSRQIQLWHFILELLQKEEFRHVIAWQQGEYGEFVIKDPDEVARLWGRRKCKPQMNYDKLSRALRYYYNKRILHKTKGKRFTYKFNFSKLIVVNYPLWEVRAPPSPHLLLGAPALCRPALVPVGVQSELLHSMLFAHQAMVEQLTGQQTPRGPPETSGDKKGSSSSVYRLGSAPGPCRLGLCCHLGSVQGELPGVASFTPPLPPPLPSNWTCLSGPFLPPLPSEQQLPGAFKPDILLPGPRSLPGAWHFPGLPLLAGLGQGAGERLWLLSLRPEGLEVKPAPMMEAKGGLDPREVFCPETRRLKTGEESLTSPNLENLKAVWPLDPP
In short: as §1

[13] = target: T8, ETS2 (Homo sapiens, UniProt P15036 1-469); conditions: protein: recombinant; tags: N-terminal GST; dsDNA, one strand shown
T8 sequence: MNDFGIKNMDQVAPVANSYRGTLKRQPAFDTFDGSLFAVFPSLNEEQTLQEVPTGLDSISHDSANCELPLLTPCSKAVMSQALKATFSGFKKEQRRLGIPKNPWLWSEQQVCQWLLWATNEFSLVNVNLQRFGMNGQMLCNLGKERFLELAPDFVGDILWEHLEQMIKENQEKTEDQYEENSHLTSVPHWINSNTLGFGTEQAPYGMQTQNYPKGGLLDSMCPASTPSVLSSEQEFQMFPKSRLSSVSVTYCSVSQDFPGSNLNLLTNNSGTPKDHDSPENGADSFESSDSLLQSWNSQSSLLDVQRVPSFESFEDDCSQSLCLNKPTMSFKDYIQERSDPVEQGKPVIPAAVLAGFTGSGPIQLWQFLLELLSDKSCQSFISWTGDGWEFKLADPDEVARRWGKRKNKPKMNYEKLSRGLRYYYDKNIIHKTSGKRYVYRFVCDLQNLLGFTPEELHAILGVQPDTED
In short: as §1

[14] = target: T9, SPDEF (Homo sapiens, UniProt O95238 1-335); conditions: protein: recombinant; tags: N-terminal GST; dsDNA, one strand shown
T9 sequence: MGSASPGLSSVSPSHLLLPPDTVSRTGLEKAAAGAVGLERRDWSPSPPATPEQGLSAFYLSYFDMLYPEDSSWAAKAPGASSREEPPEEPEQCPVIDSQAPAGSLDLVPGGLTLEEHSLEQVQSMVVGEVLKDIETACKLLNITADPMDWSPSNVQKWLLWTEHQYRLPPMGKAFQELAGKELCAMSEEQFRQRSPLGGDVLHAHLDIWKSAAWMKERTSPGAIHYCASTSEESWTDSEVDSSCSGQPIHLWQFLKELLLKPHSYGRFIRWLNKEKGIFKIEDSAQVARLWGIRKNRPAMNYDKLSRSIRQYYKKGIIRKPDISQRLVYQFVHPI
In short: as §1

[15] = target: T10, ETV7 (Homo sapiens, UniProt Q9Y603 1-341); conditions: protein: recombinant; tags: N-terminal GST; dsDNA, one strand shown
T10 sequence: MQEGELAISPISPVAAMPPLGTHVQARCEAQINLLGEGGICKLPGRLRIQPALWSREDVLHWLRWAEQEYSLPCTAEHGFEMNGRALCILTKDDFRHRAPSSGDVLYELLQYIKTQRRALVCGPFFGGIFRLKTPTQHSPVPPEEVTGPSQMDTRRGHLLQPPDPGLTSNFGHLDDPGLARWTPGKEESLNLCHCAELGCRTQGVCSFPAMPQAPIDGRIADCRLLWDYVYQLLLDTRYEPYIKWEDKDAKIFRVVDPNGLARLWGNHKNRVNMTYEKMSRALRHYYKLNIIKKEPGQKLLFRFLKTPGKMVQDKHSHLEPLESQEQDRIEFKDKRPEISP
In short: as §1

[16] = target: T11, ELF5 (Homo sapiens, UniProt Q9UKW6-2 1-255); conditions: protein: recombinant; tags: N-terminal GST; dsDNA, one strand shown
T11 sequence: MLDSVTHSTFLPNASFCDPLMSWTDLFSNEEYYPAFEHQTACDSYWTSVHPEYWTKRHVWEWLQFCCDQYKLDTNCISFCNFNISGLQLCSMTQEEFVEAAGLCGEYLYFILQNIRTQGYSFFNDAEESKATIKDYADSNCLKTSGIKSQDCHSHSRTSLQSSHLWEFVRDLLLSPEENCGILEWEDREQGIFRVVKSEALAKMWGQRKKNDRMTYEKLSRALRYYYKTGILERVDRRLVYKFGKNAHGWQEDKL
In short: as §1

[17] = target: T12, ETV3 (Homo sapiens, UniProt P41162-2 1-143); conditions: protein: recombinant; tags: N-terminal GST; dsDNA, one strand shown
T12 sequence: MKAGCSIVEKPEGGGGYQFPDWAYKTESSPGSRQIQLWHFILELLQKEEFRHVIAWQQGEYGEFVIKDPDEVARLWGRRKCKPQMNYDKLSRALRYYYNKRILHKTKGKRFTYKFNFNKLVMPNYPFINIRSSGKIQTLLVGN
In short: as §1

[18] = target: ETV6 (Homo sapiens, UniProt P41212 1-452); conditions: protein: recombinant; tags: N-terminal GST; dsDNA, one strand shown
In short: as §1

Chain of ETV5 (P41161 whole entry): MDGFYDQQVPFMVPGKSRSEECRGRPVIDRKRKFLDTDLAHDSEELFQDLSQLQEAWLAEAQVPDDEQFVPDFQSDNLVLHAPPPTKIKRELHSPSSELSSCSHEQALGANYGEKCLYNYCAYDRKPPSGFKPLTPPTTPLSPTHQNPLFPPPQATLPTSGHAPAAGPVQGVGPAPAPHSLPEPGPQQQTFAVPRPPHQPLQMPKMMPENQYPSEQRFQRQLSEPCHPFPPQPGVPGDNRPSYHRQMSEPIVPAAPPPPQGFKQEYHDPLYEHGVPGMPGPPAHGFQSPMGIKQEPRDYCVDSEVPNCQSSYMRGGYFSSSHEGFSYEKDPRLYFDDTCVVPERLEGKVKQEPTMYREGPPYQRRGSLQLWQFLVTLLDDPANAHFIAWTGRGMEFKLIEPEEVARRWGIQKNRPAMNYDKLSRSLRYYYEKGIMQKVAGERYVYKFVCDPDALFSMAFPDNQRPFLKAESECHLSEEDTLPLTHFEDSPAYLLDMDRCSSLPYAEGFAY
Chain of ETV1 (P50549 whole entry): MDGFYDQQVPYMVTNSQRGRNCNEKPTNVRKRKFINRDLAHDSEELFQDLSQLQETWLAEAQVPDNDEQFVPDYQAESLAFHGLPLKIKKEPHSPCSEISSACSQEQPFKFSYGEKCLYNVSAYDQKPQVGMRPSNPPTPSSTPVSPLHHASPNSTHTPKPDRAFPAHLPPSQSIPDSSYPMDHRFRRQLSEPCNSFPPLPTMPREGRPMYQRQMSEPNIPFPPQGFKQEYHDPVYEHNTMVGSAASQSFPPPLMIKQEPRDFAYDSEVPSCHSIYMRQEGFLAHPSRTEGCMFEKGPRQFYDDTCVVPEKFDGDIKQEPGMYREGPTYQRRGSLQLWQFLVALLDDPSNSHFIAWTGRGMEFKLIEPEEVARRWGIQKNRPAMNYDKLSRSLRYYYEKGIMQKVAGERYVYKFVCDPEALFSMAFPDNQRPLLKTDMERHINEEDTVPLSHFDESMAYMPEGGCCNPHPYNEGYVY
Chain of HSF1 (Q00613 whole entry): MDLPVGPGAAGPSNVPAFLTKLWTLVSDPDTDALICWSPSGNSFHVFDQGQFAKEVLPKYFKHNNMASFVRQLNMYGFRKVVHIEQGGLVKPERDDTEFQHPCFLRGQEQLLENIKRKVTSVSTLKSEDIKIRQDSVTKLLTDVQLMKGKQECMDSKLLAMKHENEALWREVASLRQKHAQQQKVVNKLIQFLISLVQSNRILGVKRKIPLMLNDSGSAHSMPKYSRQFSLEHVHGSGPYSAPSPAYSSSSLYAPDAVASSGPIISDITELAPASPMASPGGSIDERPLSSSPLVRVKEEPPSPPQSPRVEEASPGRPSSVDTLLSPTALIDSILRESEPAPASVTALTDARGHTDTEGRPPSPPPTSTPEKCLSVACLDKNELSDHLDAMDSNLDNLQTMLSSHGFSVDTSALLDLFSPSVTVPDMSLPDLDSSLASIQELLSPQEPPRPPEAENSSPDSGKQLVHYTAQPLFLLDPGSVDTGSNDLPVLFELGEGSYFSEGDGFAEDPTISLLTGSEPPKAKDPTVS
Chain of CRX (O43186 whole entry): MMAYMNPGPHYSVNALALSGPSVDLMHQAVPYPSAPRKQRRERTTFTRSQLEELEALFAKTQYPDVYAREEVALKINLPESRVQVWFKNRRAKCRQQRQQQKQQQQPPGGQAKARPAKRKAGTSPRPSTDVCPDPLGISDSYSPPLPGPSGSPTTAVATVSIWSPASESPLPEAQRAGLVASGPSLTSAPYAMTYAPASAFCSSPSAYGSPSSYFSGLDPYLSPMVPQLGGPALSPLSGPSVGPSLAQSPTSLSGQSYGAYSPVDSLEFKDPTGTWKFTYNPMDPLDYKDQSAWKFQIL
Chain of ELF4 (Q99607 whole entry): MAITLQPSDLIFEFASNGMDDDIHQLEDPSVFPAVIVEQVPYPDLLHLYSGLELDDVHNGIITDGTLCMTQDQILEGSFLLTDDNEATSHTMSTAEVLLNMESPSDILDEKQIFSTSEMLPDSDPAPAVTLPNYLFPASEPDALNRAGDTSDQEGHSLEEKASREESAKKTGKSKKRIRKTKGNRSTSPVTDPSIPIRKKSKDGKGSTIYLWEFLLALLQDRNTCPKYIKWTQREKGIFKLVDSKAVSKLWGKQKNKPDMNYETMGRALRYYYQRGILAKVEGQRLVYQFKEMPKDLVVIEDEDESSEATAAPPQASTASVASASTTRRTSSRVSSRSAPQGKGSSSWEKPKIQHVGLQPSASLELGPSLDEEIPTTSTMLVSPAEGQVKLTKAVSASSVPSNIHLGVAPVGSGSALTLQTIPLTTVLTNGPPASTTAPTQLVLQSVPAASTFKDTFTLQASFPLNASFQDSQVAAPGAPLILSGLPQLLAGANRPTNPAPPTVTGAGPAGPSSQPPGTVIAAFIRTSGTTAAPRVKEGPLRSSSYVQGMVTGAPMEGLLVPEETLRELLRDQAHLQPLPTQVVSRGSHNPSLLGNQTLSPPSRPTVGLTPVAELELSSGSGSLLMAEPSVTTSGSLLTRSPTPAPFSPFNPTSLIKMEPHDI
Chain of ETV6 (P41212 whole entry): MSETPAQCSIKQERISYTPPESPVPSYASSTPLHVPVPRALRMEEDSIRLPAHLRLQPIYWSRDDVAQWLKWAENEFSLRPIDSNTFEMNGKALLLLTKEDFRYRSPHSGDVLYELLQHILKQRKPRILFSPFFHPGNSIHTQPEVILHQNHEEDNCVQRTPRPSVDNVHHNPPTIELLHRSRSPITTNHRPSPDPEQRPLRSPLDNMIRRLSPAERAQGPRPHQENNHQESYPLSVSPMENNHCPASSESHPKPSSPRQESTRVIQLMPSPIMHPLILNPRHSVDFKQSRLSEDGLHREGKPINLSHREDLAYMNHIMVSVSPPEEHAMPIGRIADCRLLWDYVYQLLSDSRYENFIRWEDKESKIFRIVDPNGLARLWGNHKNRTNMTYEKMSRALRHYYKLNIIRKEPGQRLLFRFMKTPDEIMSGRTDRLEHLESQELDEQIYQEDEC

**Q.** Which binding signal [1] does the source give for CGACTC here?
**A.** 1.42 fold enrichment (6-mer frequency, TF over GST control)

**Q.** What about the binding signal [2] of the same sequence?
**A.** 1.44 fold enrichment (6-mer frequency, TF over GST control)

**Q.** What about the binding signal [3] of the same sequence?
**A.** 1.37 fold enrichment (6-mer frequency, TF over GST control)

**Q.** And the binding signal [4]?
**A.** 1.64 fold enrichment (6-mer frequency, TF over GST control)

**Q.** What about the binding signal [5] of the same sequence?
**A.** 1.41 fold enrichment (6-mer frequency, TF over GST control)

**Q.** And the binding signal [6]?
**A.** 1.35 fold enrichment (6-mer frequency, TF over GST control)

**Q.** What about the binding signal [7] of the same sequence?
**A.** 1.34 fold enrichment (6-mer frequency, TF over GST control)

**Q.** What about the binding signal [8] of the same sequence?
**A.** 1.25 fold enrichment (6-mer frequency, TF over GST control)

**Q.** What about the binding signal [9] of the same sequence?
**A.** 1.31 fold enrichment (6-mer frequency, TF over GST control)

**Q.** What about the binding signal [10] of the same sequence?
**A.** 1.41 fold enrichment (6-mer frequency, TF over GST control)

**Q.** What about the binding signal [11] of the same sequence?
**A.** 1.59 fold enrichment (6-mer frequency, TF over GST control)

**Q.** And the binding signal [12]?
**A.** 1.36 fold enrichment (6-mer frequency, TF over GST control)

**Q.** What about the binding signal [13] of the same sequence?
**A.** 1.38 fold enrichment (6-mer frequency, TF over GST control)

**Q.** And the binding signal [14]?
**A.** 1.29 fold enrichment (6-mer frequency, TF over GST control)

**Q.** What about the binding signal [15] of the same sequence?
**A.** 1.29 fold enrichment (6-mer frequency, TF over GST control)

**Q.** And the binding signal [16]?
**A.** 1.33 fold enrichment (6-mer frequency, TF over GST control)

**Q.** And the binding signal [17]?
**A.** 1.29 fold enrichment (6-mer frequency, TF over GST control)

**Q.** And the binding signal [18]?
**A.** 1.38 fold enrichment (6-mer frequency, TF over GST control)

Reference: publication PMC7862700, “An all-to-all approach to the identification of sequence-specific readers for epigenetic DNA modifications on cytosine”
